Results: PubChem BioAssay
The source made the active and inactive calls.

What was measured:
[1] = target: Albumin (Bos taurus) (UniProt P02769); experiment: compounds binding labelled BSA control protein – biochemical, small-molecule microarray, Alexa647 label, 635/667 nm fluorescence, artefact control for SMM control protein annotation, profiling panel (AID 1118); conditions: BSA-A647 binding, fluorescence 635 nm, higher = more signal;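 note: score merges 667 nm emission intensity and signal-to-noise per printed compound spot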
[2] = probe aXIP binding to arrayed compounds – biochemical, NeuroSMM set, 635/667 nm fluorescence, primary screen (AID 1119); conditions: small-molecule microarray, higher = more signal, called active from +8 up or from −8 down;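 note: probe is the protein aXip251-270 applied at 1 µg/mL to compound-printed slides; binding of probe to printed compounds measured as 667 nm fluorescence plus signal to noise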
[3] = probe aNOTCH3 binding on compound microarray – biochemical, small-molecule microarray, 635/667 nm fluorescence, primary screen (AID 1120); conditions: higher = more signal;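 note: probe is a biotin-tagged antibody raised against NOTCH3 rather than NOTCH3 protein; score merges spot fluorescence near 667 nm with spot signal to noise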
[4] = probe aNOTCH2 binding on compound microarray – biochemical, small-molecule microarray, 635/667 nm fluorescence, primary screen (AID 1121); conditions: higher = more signal;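 note: score merges feature fluorescence read at 667 nm with its signal to noise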
[5] = target: Carbonic anhydrase 2 (Homo sapiens) (UniProt P00918); experiment: compounds binding carbonic anhydrase 2 – biochemical, small-molecule microarray, Alexa647-labelled CAII, profiling panel (AID 1122); conditions: CAII-A647 binding fluorescence, higher = more signal
[6] = COS7 lysate on small-molecule microarray, probe aHis, 635 nm (AID 1123); conditions: COS7 cell lysate, fluorescence, higher = more signal;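 note: z-score combines 667nm fluorescence intensity with signal-to-noise per printed compound spot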
[7] = probe aLAP1 signal on lysate-treated microarray – cell lysate, small-molecule microarray, COS7 lysate, primary screen (AID 1124); conditions: probe aLAP1, fluorescence, higher = more signal;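 note: lysate comes from COS7 cells expressing LAP1 and is applied at 0.3 µg/mL; score merges spot fluorescence near 667 nm with signal-to-noise over triplicate slides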
[8] = test system: Sam68 (KHDRBS1); experiment: compounds binding KHDRBS1 protein – biochemical, small-molecule microarray, 635 nm fluorescence, primary screen (AID 1125); conditions: higher = more signal;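 note: score merges 667 nm channel intensity with signal to noise over triplicate slides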
[9] = test system: Chordin-like protein 2 (CHRDL2); experiment: compounds binding chordin-like 2 – biochemical, small-molecule microarray, 635 nm fluorescence, primary screen (AID 1126); conditions: fluorescence 635 nm, higher = more signal;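 note: printed compound slides probed with Chrdl2 protein at 4 µg/mL for 1 h at 4 C; score merges 667 nm emission intensity with signal to noise over three replicate slides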
[10] = target: Concanavalin-A (Canavalia ensiformis) (UniProt P02866); experiment: compounds binding concanavalin A lectin – biochemical, small-molecule microarray, Alexa647 label, 635 nm, artefact control for SMM control protein annotation, primary screen (AID 1127); conditions: ConA-A647 binding fluorescence, higher = more signal;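 note: z combines 667 nm emission intensity with signal-to-noise across three replicate slides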
Chain of Concanavalin-A (Canavalia ensiformis) (P02866 whole entry, looked up): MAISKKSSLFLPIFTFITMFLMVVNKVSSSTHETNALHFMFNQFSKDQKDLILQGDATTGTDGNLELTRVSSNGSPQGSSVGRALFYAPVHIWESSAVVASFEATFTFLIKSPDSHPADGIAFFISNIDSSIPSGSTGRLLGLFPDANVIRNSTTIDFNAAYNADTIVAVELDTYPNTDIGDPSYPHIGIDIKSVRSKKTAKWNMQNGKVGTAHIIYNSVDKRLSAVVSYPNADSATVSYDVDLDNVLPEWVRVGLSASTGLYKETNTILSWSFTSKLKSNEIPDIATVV

Chain of Albumin (Bos taurus) (P02769 whole entry, looked up): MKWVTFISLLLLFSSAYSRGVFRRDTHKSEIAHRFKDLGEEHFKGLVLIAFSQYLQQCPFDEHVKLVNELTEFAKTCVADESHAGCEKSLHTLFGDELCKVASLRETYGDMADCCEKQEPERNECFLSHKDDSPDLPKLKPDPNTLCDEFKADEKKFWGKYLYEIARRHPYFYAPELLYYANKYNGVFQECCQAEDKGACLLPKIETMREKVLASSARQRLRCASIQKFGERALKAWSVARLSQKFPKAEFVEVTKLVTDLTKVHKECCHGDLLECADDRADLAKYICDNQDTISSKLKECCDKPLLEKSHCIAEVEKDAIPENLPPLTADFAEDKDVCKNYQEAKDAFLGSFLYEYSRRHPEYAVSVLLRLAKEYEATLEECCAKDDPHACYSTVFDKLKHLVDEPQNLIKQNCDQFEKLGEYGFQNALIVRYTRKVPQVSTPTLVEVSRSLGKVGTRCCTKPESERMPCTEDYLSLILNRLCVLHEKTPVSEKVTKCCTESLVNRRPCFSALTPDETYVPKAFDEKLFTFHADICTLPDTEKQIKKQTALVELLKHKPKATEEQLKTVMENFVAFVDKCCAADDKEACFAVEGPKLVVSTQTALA

SMILES	composite z-score [1]	composite Z-score [2]	composite z-score [3]	composite z-score [4]	composite z-score [5]	composite z-score [6]	composite z-score [7]	composite z-score [8]	composite z-score [9]	composite z-score [10]
COc1ccc(C(O)C2C=CC3C(=O)NC(=O)C3N2Nc2ccccn2)c2ccccc12 (stereo not given)	0.304	0.224 (inactive)	-0.0431	-0.101	0.879	0.452	-0.14	-0.328	0.485	0.495
Cc1ccc(C(C)CC(O)C2C=CC3C(=O)N(C)C(=O)C3N2NC(=O)OC(C)(C)C)o1 (stereo not given)	1.01	1.31 (inactive)	0.18	-0.0925	0.642	2.44	0.934	1.21	0.541	1.05
C=CC[C@]1(C(=O)NCCCOC)N=C(c2ccc(OCCCO)cc2)O[C@H]1c1ccccc1N=[N+]=[N-]	0.958	0.484 (inactive)	0.205	0.0494	0.726	3.06	0.397	1.31	-0.0877	0.982
O=C1C2C=CC(C(O)C3CCCCC3)N(Nc3ccc([N+](=O)[O-])cc3)C2C(=O)N1c1ccccc1 (stereo not given)	0.674	-0.0746 (inactive)	-0.366	-0.197	0.57	2.53	0.499	1.29	-1.2	0.909
COC(=O)[C@@]1(Cc2ccc(F)cc2)[C@H]2c3cc(C(=O)N(C)C)n(Cc4ccc(S(C)(=O)=O)cc4)c3C[C@H]2CN1C(=O)c1ccccc1	0.653	0.542 (inactive)	-0.142	0.151	0.747	3.39	1.04	-0.181	-0.0016	0.518
O=C1NCC(=O)N2[C@@H]1C[C@@H](C(=O)O)[C@H]2c1cccc(OCCO)c1	-0.175	10.2 (active)	2.12	1.12	0.628	5.25	1.03	1.33	1.6	0.945
COc1ccc([Si](C)(C)[C@H]2[C@H](CCn3cc([C@H](O)c4ccccc4)nn3)O[C@@]3(C(=O)N(Cc4cccc(N5CCOC5=O)c4)c4ccccc43)[C@@H]2C)cc1	-0.0478	-0.01 (inactive)	-0.0068	-0.301	0.0191	0.178	-0.49	1.07	0.528	0.958
C[C@@]1([C@@H](NC(=O)c2ccccc2)c2ccc(-c3ccccc3)cc2)C[C@H]1C1CCCCC1	0.373	0.309 (inactive)	0.106	0.378	-0.137	0.121	-0.0002	-1.66	-1.51	-0.867
COc1ccc(C(=O)Nc2ccc(CN3C(=O)[C@@]4(O[C@@H](CC(=O)N5CCC[C@H]5CO)[C@H]([Si](C)(C)c5ccc(OC)cc5)[C@H]4C)c4ccccc43)cc2)cc1	0.042	0.277 (inactive)	-0.0219	-0.0389	0.51	1.78	0.045	1.31	0.989	1.08
COc1cc2c(cc1OC)CN(C(=O)[C@@H]1[C@H]3C(=O)O[C@H](c4ccccc4)[C@H](c4ccccc4)N3[C@H](c3ccc(O)cc3)[C@@]13C(=O)Nc1ccc(C#CC4(O)CCCCCC4)cc13)CC2	-0.0111	0.841 (inactive)	-0.191	0.0834	0.551	2.01	0.548	1.29	1.03	1.16
CC[C@@H]1C=C(C(=O)O)[C@H](c2ccco2)N1S(=O)(=O)c1ccc(C)cc1	-0.179	0.33 (inactive)	-0.128	-0.108	0.689	0.059	0.591	0.125	0.209	-1.29
CN1C2C=C(CCCO)C(C3C(=O)N(C(N)=O)C(=O)C32)C1c1ccc(CN2CCCC2)cc1 (stereo not given)	-1.07	-0.275 (inactive)	-0.326	-0.152	-0.452	-0.0732	-0.579	-1.18	-0.686	-0.34
CCCCc1cn(C[C@H](Cc2ccccc2)NC(=O)N[C@H](CO)CCc2oc(C(C)=O)c(C(=O)OC)c2C(=O)OC)nn1	0.25	0.119 (inactive)	0.328	-0.12	0.151	0.607	0.0969	1.25	0.756	0.859
O=C1c2ccccc2[C@](Cc2ccccc2I)(C(=O)NC2CC2)[C@H](c2ccc(CO)cc2)N1Cc1ccccc1	-0.213	0.476 (inactive)	-0.0055	-0.0495	0.711	1.7	0.478	0.512	-0.0374	0.894
COCCOC(=O)N1C(=O)[C@@]2(c3cc(C#CCCO)ccc31)[C@H](C(=O)Nc1nc3ccccc3s1)[C@H]1C(=O)O[C@H](c3ccccc3)[C@H](c3ccccc3)N1[C@@H]2c1ccc(OCCO)cc1	0.72	-1.03 (inactive)	0.286	-0.0028	0.295	0.793	0.225	1.28	0.387	1.07
COc1ccc(CCNC(=O)[C@@]2(Sc3ccc(C)cc3)CC(=O)N(C3CCCCC3)[C@@H]2c2ccc(CO)cc2I)cc1	0.805	0.0371 (inactive)	-0.0111	-0.0759	0.513	1.58	0.284	1.31	0.119	0.977
C=CCOC(=O)[C@@H]1[C@H]2C(=O)O[C@H](c3ccccc3)[C@H](c3ccccc3)N2[C@H](c2ccc(OCCOC(=O)[C@@H]3C[C@@H]4C(=O)N[C@@H](CCCCN(C)C)C(=O)N4[C@@H]3c3ccc(O)cc3)cc2)[C@@]12C(=O)Nc1ccc(I)cc12	0.848	0.412 (inactive)	0.0738	-0.177	0.275	1.83	-0.157	1.29	1.15	1.16
C=CCC(OC(C)=O)[C@@H]1[C@@H](N(Cc2cccc3ccccc23)C(=O)c2ccc(-c3ccccc3)cc2)c2cc(OCCCO)ccc2N1C(=O)Cc1ccc(OC)cc1 (stereo not given in full)	0.173	-0.829 (inactive)	-0.0232	-0.143	0.0745	0.0863	-0.0691	-0.0453	-0.147	0.0866
CC(C)(C)OC(=O)CC[C@@]1(C(=O)NCC(O)CO)N=C(c2ccc(OCCCO)cc2)O[C@@H]1c1ccccc1N=[N+]=[N-] (stereo not given in full)	0.866	0.559 (inactive)	0.183	0.0083	0.741	3.53	0.537	1.16	-0.121	1.2
C[C@@H]1ON(c2cccc(C(=O)OC(C)(C)C)c2)[C@H](c2ccc(Br)cc2)[C@H]1C(=O)N1C(=O)OC[C@H]1Cc1ccccc1	0.0512	0.0724 (inactive)	0.0325	-0.0454	0.133	1.2	0.261	1.21	0.52	1.09
C=C(COC)/C(=C/C[C@H](OC(=O)c1ccncc1)c1ccc(OCCO)cc1)c1cnc2ccccc2c1	0.808	0.914 (inactive)	0.227	-0.0389	0.86	1.46	0.334	1.29	1.26	1.17
CC(C)(C)OC(=O)CC[C@]12N=C(c3ccc(OCCCO)cc3)O[C@H]1c1ccccc1N(CCS(=O)(=O)c1ccccc1)C2=O	0.0963	1.02 (inactive)	0.21	-0.0241	0.422	2.48	0.53	1.3	0.765	1.14
[N-]=[N+]=Nc1ccccc1C[C@@]1(C(=O)NCCN2CCOCC2)N=C(c2ccc(OCCCO)cc2)O[C@@H]1c1ccccc1	0.831	0.255 (inactive)	0.144	-0.221	0.468	2.87	0.872	1.3	-0.11	1.11
O=C(NCc1ccc(F)cc1)[C@H]1C[C@H]2C(=O)N[C@@H](Cc3ccccc3)C(=O)N2[C@H]1c1ccc(O)cc1	-1.22	0.239 (inactive)	-0.323	-0.159	0.606	1.56	-0.516	-0.109	0.371	0.368
C=C(CCCC)/C(=C/C[C@@H](OC(C)=O)c1ccccc1OCCO)c1cnc2ccccc2c1	0.263	0.523 (inactive)	0.033	-0.0209	0.684	0.206	0.719	0.97	0.333	0.535
CC(C)C[C@@H]1NC(=O)[C@H]2C[C@@H](C(=O)NCCCCCCN)[C@@H](c3ccc(O)cc3)N2C1=O	0.0662	0.0781 (inactive)	-0.0023	0.171	0.728	2.16	0.627	0.633	1.22	1.18
C[N+](C)(C)CCCCNC(=O)[C@H]1C[C@H]2C(=O)N[C@@H](Cc3ccccc3)C(=O)N2[C@H]1c1ccc(O)cc1	-1.16	0.474 (inactive)	-0.0343	-0.167	0.358	0.396	0.0021	0.247	1.05	0.274
